Experimental data taken from PubChem BioAssay (EPA / NIEHS).
Active and inactive are the calls of the source. The calls were made as follows: active = hit-call score of the fitted dose curve at least 0.9, where 1 is the maximum; inactive = score below 0.9.

Legend:
[1] = ATG_GLI_CIS: Attagene CIS-FACTORIAL HepG2 Assay for human Zinc Finger Protein GLI1 (AID 2282945); conditions: HepG2, Attagene cis-factorial reporter mRNA, GLI element; actives raise or lower the signal
Summary of the method: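 HepG2 cells transiently transfected with cis-promoter multiplexed reporter units report endogenous transcription factor activity. After 24 h chemical exposure, reporter mRNA was quantified by RT-PCR, 6-FAM labelling, HpaI digestion and capillary electrophoresis, with bidirectional fitting against DMSO.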

[2] = target: Bile acid receptor (Homo sapiens) (UniProt Q96RI1); test: ATG_IR1_CIS: Attagene CIS-FACTORIAL HepG2 Assay for human Nuclear Receptor Subfamily 1 Group H Member 4 (NR1H4), IR1 submotif (AID 2282946); conditions: IR1 reporter transcription, actives raise or lower the signal
Summary of the method: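 Transient MRTU transfection, HepG2; 24 h dosing; RNA → RT-PCR → 6-FAM primer extension → HpaI digest → capillary electrophoresis fluorescence. Gain/loss of signal fitted relative to DMSO.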

[3] = ATG_GRE_CIS: Attagene CIS-FACTORIAL HepG2 Assay for human Glucocorticoid Response Elements (GRE) (AID 2282947); conditions: HepG2 GRE cis-reporter, Attagene multiplex mRNA; actives raise or lower the signal
Summary of the method: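 HepG2 cells transiently transfected with multiple cis-promoter reporter units measure endogenous TF activity; 24 h compound exposure. Reporter mRNA quantified by RT-PCR, FAM labelling, HpaI digestion and capillary electrophoresis; bidirectional fit vs DMSO baseline.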

[4] = ATG_ISRE_CIS: Attagene CIS-FACTORIAL HepG2 Assay for human Interferon Regulatory Factor 1 (IRF1) binding to an Interferon-Stimulated Response Element (ISRE) (AID 2282948); conditions: HepG2 ISRE cis-reporter (Attagene), mRNA transcription readout; actives raise or lower the signal
Summary of the method: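 Transiently transfected HepG2 cells carrying cis-element reporter units, dosed 24 hours. Reporter mRNA quantified by RT-PCR, fluorescent primer extension, HpaI digestion and capillary electrophoresis. Bidirectional fitting relative to DMSO.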

[5] = ATG_M_32_CIS: Attagene CIS-FACTORIAL HepG2 Assay for M32 Transcription Factor (Internal Marker) (AID 2282949); conditions: HepG2 Attagene cis-factorial M32 reporter, mRNA; actives raise or lower the signal;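 also: background control marker of the multiplexed CIS panel rather than a real target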
Summary of the method: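 Following 24 h chemical exposure of HepG2 cells transiently expressing cis-promoter reporter constructs, reporter transcript levels were determined by RT-PCR with fluorescent labelling and capillary electrophoresis, then fitted bidirectionally against DMSO.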

[6] = ATG_M_06_CIS: Attagene CIS-FACTORIAL HepG2 Assay for M06 Transcription Factor (Internal Marker) (AID 2282950); conditions: HepG2 Attagene CIS-FACTORIAL M06 internal marker reporter; actives raise or lower the signal
Summary of the method: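 Steps: transfect HepG2 with multiplexed cis-element reporter constructs; dose chemical 24 h; extract RNA with DNase treatment; reverse-transcribe, PCR-amplify, 6-FAM label, HpaI digest; separate fragments by capillary electrophoresis. Activity fitted both directions versus DMSO.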

[7] = target: Hypoxia-inducible factor 1-alpha (Homo sapiens) (UniProt Q16665); test: ATG_HIF1a_CIS: Attagene CIS-FACTORIAL HepG2 Assay for human Hypoxia Inducible Factor 1 (HIF1A) (AID 2282951); conditions: HepG2 Attagene cis-factorial HIF1a reporter transcription; actives raise or lower the signal
Summary of the method: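 HepG2, transient cis-reporter library, 24 h dosing. RNA → RT (oligo dT) → PCR → 6-FAM primer extension → HpaI → CE. Bidirectional curve fit vs DMSO.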

[8] = target: Hepatocyte nuclear factor 6 (Homo sapiens) (UniProt Q9UBC0); test: ATG_HNF6_CIS: Attagene CIS-FACTORIAL HepG2 Assay for human Hepatocyte Nuclear Factor 6 (HNF6) (AID 2282952); conditions: HepG2 Attagene cis-factorial HNF6 reporter transcription; actives raise or lower the signal
Summary of the method: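 Multiplexed mRNA reporter assay in transfected HepG2; 24 h dosing; RT-PCR plus capillary electrophoresis fluorescence; DMSO-referenced bidirectional curve fitting.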

[9] = ATG_MRE_CIS: Attagene CIS-FACTORIAL HepG2 Assay for human Metal Responsive Element (MRE) (AID 2282954); conditions: HepG2 MRE cis-reporter transcription, Attagene multiplex; actives raise or lower the signal
Summary of the method: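 HepG2 cells transiently transfected with multiple cis-element reporter units measure endogenous MTF1-driven transcription. After 24 h compound exposure, reporter mRNA is quantified by RT-PCR with 6-FAM labelling, HpaI digestion and capillary electrophoresis; bidirectional fits versus DMSO.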

[10] = ATG_PBREM_CIS: Attagene CIS-FACTORIAL HepG2 Assay for human Phenobarbital-responsive Enhancer Module (PBREM) (AID 2282955); conditions: HepG2 PBREM cis-reporter, Attagene multiplexed transcription; actives raise or lower the signal
Summary of the method: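 HepG2, transient MRTU transfection, 24 h dosing; RNA → oligo(dT) RT → PCR → 6-FAM extension → HpaI → CE. Bidirectional fit vs DMSO.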

[11] = target: Paired box protein Pax-6 (Homo sapiens) (UniProt P26367); test: ATG_Pax6_CIS: Attagene CIS-FACTORIAL HepG2 Assay for human Paired Box 6 (PAX6) (AID 2282956); conditions: HepG2 CIS-FACTORIAL PAX6 reporter transcription, RNA readout; actives raise or lower the signal
Summary of the method: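 HepG2 cells transiently transfected with cis-promoter-driven multiplexed reporter units sensing endogenous transcription factor activity; 24 h chemical exposure. Reporter mRNA quantified by RT-PCR, 6-FAM labelling, HpaI digestion and capillary electrophoresis; bidirectional fit versus DMSO baseline.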

[12] = ATG_PXRE_CIS: Attagene CIS-FACTORIAL HepG2 Assay for human Pregnane X Receptor Element (PXRE) (AID 2282957); conditions: HepG2 Attagene CIS-FACTORIAL PXRE reporter, mRNA; actives raise or lower the signal
Summary of the method: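 Cells: HepG2, transiently transfected reporter units under cis promoter control. Exposure: 24 h. Detection: reporter mRNA via RT-PCR/CE fluorescence; bidirectional fitting, DMSO-referenced.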

[13] = ATG_PPRE_CIS: Attagene CIS-FACTORIAL HepG2 Assay for human Peroxisome Proliferator-activated Response Element (PPRE) (AID 2282958); conditions: HepG2 PPRE cis-element reporter, Attagene transcription factor profiling; actives raise or lower the signal
Summary of the method: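 Transcript-level reporter induction in transfected HepG2 cells after 24 h chemical exposure, quantified by fluorescence from RT-PCR products separated by capillary electrophoresis.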

[14] = ATG_Sox_CIS: Attagene CIS-FACTORIAL HepG2 Assay for human SRY-box transcription factor (SOX) (AID 2282960); conditions: HepG2 Attagene cis-factorial SOX reporter, mRNA; actives raise or lower the signal
Summary of the method: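 Cells were transfected with reporter constructs under cis-regulatory promoters, then exposed to chemicals for 24 h. Reporter transcripts were quantified by fluorescence after RT-PCR and capillary electrophoresis; activity was fitted in both directions against DMSO.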

[15] = ATG_SREBP_CIS: Attagene CIS-FACTORIAL HepG2 Assay for human Sterol Regulatory Element Binding (SREBP) (AID 2282962); conditions: HepG2 Attagene cis-factorial SREBP reporter, mRNA; actives raise or lower the signal
Summary of the method: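 HepG2 cells transiently transfected with multiplexed cis-promoter reporter units sensing endogenous transcription factors; reporter mRNA measured 24 h after dosing by RT-PCR, 6-FAM labeling, HpaI digestion and capillary electrophoresis. Bidirectional fit versus DMSO.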

[16] = ATG_TA_CIS: Attagene CIS-FACTORIAL HepG2 Assay for human TA Basal Promoter (AID 2282964); conditions: HepG2 Attagene CIS-factorial TA basal promoter reporter; actives raise or lower the signal
Summary of the method: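 Steps: transfect HepG2 with MRTUs; dose 24 h; isolate RNA, DNase-treat, reverse-transcribe; PCR and FAM-label reporter cDNA; digest with HpaI 2h at 37 C; run capillary electrophoresis. Activity fitted both directions against DMSO.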

[17] = target: Heat shock factor protein 1 (Homo sapiens) (UniProt Q00613); test: ATG_HSE_CIS: Attagene CIS-FACTORIAL HepG2 Assay for human Heat Shock Transcription Factor 1 (HSE) (AID 2282953); conditions: HepG2 HSE cis-reporter, Attagene RNA transcription; actives raise or lower the signal
Summary of the method: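 Cells were transfected with cis-element-driven reporter constructs, dosed for 24 h, then total RNA was reverse-transcribed and reporter cDNA amplified, FAM-labelled and digested with HpaI. Fragments were resolved by capillary electrophoresis; gain or loss was fitted against DMSO.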

[18] = ATG_RORE_CIS: Attagene CIS-FACTORIAL HepG2 Assay for human RAR-related Orphan Receptor Element (RORE) (AID 2282959); conditions: HepG2 Attagene cis-factorial RORE reporter, mRNA; actives raise or lower the signal
Summary of the method: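 Multiplexed reporter assay measuring mRNA induction from a cis promoter element in transiently transfected HepG2 cells after 24 h treatment. Detection via RT-PCR and capillary electrophoresis fluorescence; DMSO serves as baseline.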

[19] = target: Signal transducer and activator of transcription 3 (Homo sapiens) (UniProt P40763); test: ATG_STAT3_CIS: Attagene CIS-FACTORIAL HepG2 Assay for human Signal Transducer and Activator of Transcription 3 (STAT3) (AID 2282963); conditions: HepG2, Attagene cis-factorial STAT3 reporter transcription; actives raise or lower the signal
Summary of the method: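 HepG2 cells transiently transfected with cis-element-driven multiple reporter transcription units; after 24 h chemical exposure, reporter mRNA measured by RT-PCR, 6-FAM primer-extension labelling, HpaI digestion and capillary electrophoresis. Bidirectional fitting versus DMSO baseline.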

[20] = target: Transcription factor Sp1 (Homo sapiens) (UniProt P08047); test: ATG_Sp1_CIS: Attagene CIS-FACTORIAL HepG2 Assay for human Specificity Protein 1 (Sp1) (AID 2282961); conditions: HepG2 Sp1 cis-reporter transcription, actives raise or lower the signal
Summary of the method: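 Measures mRNA induction of an Sp1-linked reporter in HepG2 cells 24 h post-dosing. Multiplexed reporters read by RT-PCR and capillary electrophoresis; DMSO serves as negative control and baseline.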

Measured: AC50

Hypoxia-inducible factor 1-alpha (Homo sapiens), sequence (Q16665 whole entry, looked up): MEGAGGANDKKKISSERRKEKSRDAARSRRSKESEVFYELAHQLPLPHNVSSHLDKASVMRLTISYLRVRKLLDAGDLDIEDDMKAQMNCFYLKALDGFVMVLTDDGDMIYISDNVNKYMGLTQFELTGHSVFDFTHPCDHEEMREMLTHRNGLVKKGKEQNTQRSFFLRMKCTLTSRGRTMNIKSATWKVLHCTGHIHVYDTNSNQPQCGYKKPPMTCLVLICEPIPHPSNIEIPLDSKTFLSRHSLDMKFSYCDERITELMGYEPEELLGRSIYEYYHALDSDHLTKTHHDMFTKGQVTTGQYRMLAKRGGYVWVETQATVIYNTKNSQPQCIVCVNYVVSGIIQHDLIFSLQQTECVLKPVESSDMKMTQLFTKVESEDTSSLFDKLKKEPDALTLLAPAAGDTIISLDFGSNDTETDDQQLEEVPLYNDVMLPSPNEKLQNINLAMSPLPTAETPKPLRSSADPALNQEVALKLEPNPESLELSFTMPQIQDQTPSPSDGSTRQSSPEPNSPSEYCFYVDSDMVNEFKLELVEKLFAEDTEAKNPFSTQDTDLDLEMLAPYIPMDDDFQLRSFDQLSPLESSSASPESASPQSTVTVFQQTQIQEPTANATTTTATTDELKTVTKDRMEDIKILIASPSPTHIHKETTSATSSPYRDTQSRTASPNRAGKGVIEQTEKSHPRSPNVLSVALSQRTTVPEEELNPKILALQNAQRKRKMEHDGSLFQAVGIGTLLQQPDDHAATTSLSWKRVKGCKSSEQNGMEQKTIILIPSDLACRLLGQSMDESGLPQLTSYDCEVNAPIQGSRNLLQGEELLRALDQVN
Bile acid receptor (Homo sapiens), sequence (Q96RI1 whole entry, looked up): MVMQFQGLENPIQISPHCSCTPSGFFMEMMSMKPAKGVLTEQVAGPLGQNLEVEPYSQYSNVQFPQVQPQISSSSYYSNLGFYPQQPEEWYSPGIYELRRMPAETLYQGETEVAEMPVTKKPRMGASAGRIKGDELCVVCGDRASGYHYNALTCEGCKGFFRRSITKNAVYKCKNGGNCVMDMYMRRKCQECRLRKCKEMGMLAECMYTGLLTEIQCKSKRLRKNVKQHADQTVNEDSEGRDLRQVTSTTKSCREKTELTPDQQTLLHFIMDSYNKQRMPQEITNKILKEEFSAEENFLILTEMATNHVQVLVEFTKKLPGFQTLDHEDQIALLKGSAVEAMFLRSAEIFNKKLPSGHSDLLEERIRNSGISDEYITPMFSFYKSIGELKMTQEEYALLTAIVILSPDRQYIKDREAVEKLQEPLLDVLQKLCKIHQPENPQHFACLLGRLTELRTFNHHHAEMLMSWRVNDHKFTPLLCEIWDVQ
Heat shock factor protein 1 (Homo sapiens), sequence (Q00613 whole entry, looked up, the tested form may be a part): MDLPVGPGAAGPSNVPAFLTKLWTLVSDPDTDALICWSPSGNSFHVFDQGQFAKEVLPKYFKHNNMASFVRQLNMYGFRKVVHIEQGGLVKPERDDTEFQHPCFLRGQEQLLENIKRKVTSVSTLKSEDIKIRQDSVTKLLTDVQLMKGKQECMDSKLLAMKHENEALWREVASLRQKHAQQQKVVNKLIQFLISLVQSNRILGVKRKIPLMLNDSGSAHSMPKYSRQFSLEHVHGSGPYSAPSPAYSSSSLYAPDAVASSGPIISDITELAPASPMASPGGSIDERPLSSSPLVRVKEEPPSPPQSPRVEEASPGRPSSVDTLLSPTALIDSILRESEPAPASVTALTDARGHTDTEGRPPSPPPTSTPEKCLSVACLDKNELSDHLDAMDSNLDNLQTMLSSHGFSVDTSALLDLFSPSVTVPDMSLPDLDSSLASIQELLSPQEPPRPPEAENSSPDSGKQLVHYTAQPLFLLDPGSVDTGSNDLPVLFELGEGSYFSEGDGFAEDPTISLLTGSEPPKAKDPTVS
Paired box protein Pax-6 (Homo sapiens), sequence (P26367 whole entry, looked up): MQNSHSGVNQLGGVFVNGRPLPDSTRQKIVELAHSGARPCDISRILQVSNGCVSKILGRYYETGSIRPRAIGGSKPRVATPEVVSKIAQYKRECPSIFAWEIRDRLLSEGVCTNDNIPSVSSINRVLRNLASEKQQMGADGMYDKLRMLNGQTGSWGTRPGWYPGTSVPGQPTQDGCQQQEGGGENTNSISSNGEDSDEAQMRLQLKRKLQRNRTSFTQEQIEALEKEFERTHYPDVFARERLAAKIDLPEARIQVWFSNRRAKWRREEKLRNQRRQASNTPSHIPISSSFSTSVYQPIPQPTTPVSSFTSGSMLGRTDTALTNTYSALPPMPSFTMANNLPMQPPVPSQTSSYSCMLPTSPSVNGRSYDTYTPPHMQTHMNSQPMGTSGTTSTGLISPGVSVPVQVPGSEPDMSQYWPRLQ
Hepatocyte nuclear factor 6 (Homo sapiens), sequence (Q9UBC0 whole entry, looked up): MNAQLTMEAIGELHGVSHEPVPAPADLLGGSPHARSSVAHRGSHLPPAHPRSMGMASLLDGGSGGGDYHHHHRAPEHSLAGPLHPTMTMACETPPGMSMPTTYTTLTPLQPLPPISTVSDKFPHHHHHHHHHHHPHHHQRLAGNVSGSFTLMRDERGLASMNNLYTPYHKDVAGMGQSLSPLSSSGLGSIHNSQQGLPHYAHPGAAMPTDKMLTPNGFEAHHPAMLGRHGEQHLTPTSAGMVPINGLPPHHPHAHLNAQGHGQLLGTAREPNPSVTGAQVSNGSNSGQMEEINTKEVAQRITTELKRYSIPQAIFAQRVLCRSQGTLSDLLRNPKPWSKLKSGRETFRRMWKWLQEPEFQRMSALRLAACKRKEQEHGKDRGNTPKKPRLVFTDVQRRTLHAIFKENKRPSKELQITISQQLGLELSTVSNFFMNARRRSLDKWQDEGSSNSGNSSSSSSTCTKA
Transcription factor Sp1 (Homo sapiens), sequence (P08047 whole entry, looked up): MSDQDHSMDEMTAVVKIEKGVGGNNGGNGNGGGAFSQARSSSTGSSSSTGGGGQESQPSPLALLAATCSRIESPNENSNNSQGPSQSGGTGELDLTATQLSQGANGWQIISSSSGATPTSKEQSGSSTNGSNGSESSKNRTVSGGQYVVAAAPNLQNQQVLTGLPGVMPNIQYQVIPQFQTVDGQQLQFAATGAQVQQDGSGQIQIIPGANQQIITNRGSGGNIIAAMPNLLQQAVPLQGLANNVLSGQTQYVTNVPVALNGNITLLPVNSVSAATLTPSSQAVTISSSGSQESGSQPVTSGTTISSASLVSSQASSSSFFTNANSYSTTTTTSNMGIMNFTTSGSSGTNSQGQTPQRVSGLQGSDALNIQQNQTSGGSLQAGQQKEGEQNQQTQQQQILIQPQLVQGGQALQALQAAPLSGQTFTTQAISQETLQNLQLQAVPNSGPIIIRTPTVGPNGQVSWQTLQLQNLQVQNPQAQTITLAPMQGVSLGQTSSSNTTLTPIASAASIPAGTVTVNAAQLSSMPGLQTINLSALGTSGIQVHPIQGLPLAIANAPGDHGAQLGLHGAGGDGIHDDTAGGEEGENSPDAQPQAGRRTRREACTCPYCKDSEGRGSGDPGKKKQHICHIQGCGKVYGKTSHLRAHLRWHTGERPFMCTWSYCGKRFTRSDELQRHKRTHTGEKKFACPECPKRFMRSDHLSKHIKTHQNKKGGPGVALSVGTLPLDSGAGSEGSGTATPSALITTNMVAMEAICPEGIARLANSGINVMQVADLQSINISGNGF
Signal transducer and activator of transcription 3 (Homo sapiens), sequence (P40763 whole entry, looked up): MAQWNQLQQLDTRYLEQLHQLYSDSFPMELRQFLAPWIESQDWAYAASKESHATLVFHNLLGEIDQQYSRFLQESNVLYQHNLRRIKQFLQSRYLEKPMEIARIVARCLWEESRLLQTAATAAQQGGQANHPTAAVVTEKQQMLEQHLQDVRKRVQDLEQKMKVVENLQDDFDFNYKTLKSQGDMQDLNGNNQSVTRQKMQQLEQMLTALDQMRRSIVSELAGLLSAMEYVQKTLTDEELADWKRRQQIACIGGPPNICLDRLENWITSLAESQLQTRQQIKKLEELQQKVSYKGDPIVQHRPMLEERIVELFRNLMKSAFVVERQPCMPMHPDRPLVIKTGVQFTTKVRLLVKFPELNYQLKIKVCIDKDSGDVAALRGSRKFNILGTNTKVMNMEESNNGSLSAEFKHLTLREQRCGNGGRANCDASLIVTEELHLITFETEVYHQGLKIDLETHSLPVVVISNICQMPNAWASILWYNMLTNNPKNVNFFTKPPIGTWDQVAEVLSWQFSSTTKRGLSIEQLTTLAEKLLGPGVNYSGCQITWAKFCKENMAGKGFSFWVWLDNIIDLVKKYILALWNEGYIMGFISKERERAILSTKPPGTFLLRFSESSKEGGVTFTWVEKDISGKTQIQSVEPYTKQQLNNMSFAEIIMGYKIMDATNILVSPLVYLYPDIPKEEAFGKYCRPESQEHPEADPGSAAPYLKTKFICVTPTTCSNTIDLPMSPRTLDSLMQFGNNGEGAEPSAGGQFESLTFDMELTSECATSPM

CC(C)(CO)COC(=O)C(C)(C)CO
inactive: [1] | [2] | [3] | [4] | [5] | [6] | [7] | [8] | [9] | [10] | [11] | [12] | [13] | [14] | [15] | [16]

CC(c1cc(C(C)(C)C)cc(C(C)(C)C)c1O)c1cc(C(C)(C)C)cc(C(C)(C)C)c1O
active: [2] 1.87 µM | [12] 0.078 µM
inactive: [1] | [3] | [4] | [5] | [6] | [7] | [8] | [17] | [9] | [11] | [13] | [18] | [14] | [15] | [19] | [16]

Cc1cc(=O)[nH]c(=O)[nH]1
active: [12] 24.8 µM
inactive: [1] | [2] | [3] | [4] | [5] | [6] | [7] | [8] | [17] | [9] | [11] | [13] | [18] | [14] | [20] | [15] | [16]

CC1(C)C(=O)N(CO)C(=O)N1CO
active: [12] 27.8 µM
inactive: [1] | [2] | [3] | [4] | [5] | [6] | [7] | [8] | [17] | [9] | [11] | [13] | [18] | [14] | [20] | [19] | [16]
